Assay results reported in article PMC7862700, “An all-to-all approach to the identification of sequence-specific readers for epigenetic DNA modifications on cytosine”.

Assays:
Test in all cases: DAPPL (digital affinity profiling via proximity ligation, sequencing); 10 mM Tris-HCl pH 7.5, 50 mM NaCl, 1 mM DTT, 4% glycerol, room temperature, 30 min; GST-TFs on glutathione beads, 16-mer random dsDNA library, 0.1% formaldehyde crosslink after washing; high values mean tight binding
FLI1 = target: T1, FLI1 (Homo sapiens, UniProt Q01543 1-452); details: protein: recombinant; tags: N-terminal GST; dsDNA, one strand shown
T1 sequence: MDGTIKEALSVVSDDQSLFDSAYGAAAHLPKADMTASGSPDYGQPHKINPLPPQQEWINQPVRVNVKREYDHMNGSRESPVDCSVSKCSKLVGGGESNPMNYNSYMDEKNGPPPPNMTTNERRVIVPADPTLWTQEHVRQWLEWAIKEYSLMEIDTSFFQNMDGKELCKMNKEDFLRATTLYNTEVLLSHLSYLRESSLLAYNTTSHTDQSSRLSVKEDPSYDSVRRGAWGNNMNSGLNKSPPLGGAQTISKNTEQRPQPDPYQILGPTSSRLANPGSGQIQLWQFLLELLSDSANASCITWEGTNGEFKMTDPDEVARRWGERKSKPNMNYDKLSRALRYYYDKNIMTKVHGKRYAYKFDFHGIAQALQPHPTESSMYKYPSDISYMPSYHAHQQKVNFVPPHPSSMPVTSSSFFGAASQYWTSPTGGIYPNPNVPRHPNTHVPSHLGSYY
Method in brief: (§1)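 GST fusions of human transcription factors were expressed in yeast and captured with glutathione beads. Once given DNA barcodes and pooled alongside a tag-only sample, they were incubated for 30 min at room temperature with 200 nmole of a random double-stranded 16-mer DNA library in Tris/NaCl/DTT/glycerol buffer, then washed, crosslinked (0.1% formaldehyde), proximity-ligated, PCR-amplified and sequenced on an Illumina NextSeq500. The binding signal of each hexamer is its read frequency for a factor divided by its frequency for the tag-only sample.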

ELK1 = target: T2, ELK1 (Homo sapiens, UniProt P19419 1-428); details: protein: recombinant; tags: N-terminal GST; dsDNA, one strand shown
T2 sequence: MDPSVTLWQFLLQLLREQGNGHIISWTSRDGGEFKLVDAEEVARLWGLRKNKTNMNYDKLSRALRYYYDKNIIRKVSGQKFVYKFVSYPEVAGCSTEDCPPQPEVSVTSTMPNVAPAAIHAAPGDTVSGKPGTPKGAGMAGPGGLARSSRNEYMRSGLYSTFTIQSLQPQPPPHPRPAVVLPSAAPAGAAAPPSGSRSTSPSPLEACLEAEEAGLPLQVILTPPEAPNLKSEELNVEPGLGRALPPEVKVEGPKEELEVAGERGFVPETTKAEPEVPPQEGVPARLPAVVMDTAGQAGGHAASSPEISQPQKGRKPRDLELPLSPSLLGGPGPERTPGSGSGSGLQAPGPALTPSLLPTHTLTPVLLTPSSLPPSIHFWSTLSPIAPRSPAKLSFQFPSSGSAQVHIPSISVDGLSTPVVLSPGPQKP
Method in brief: as §1

GABPA = target: T3, GABPA (Homo sapiens, UniProt Q06546 1-454); details: protein: recombinant; tags: N-terminal GST; dsDNA, one strand shown
T3 sequence: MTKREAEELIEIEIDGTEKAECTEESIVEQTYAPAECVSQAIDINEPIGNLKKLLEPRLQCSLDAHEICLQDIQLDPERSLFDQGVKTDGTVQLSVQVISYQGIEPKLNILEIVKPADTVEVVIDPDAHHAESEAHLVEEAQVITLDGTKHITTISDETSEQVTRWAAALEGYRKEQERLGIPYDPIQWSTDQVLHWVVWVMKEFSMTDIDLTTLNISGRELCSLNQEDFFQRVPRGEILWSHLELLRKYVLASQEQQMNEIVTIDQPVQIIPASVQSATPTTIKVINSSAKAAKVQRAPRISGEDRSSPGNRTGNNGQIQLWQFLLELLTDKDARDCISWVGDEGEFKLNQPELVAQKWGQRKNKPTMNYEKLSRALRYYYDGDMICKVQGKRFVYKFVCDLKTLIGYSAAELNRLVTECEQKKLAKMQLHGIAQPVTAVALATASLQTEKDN
Method in brief: as §1

ERG = target: T4, ERG (Homo sapiens, UniProt P11308 1-479); details: protein: recombinant; tags: N-terminal GST; dsDNA, one strand shown
T4 sequence: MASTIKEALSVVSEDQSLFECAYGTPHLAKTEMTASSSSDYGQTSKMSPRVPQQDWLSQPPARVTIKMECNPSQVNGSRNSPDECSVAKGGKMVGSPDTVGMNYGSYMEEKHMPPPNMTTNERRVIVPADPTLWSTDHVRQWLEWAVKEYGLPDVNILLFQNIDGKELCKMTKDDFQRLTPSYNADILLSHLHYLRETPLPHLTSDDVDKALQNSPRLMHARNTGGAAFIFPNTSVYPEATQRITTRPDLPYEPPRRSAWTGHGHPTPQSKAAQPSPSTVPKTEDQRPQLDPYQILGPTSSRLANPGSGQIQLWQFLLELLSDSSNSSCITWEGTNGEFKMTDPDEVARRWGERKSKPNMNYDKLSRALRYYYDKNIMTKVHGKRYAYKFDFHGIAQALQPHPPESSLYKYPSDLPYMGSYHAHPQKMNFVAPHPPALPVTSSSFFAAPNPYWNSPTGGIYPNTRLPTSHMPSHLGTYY
Method in brief: as §1

ELF1 = ELF1 (Homo sapiens, UniProt P32519 1-619); details: protein: recombinant; tags: N-terminal GST; dsDNA, one strand shown
Sequence of ELF1 (P32519 whole entry): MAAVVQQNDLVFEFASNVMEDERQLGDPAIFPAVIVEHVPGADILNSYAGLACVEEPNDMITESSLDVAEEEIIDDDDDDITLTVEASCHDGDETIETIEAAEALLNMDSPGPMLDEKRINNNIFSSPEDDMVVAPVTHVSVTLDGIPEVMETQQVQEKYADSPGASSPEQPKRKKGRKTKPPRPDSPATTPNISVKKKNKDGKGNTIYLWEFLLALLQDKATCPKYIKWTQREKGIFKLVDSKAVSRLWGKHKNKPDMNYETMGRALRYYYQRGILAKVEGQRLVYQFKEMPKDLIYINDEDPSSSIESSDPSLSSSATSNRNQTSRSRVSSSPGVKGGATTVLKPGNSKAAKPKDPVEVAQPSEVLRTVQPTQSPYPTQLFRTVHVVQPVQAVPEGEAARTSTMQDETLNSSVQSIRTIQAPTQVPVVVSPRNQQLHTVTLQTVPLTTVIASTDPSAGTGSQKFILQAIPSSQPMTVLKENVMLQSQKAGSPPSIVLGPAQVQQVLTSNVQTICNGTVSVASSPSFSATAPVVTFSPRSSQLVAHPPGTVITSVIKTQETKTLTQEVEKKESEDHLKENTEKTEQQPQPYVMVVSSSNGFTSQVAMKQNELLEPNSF
Method in brief: as §1

EHF = target: T5, EHF (Homo sapiens, UniProt Q9NZC4 1-300); details: protein: recombinant; tags: N-terminal GST; dsDNA, one strand shown
T5 sequence: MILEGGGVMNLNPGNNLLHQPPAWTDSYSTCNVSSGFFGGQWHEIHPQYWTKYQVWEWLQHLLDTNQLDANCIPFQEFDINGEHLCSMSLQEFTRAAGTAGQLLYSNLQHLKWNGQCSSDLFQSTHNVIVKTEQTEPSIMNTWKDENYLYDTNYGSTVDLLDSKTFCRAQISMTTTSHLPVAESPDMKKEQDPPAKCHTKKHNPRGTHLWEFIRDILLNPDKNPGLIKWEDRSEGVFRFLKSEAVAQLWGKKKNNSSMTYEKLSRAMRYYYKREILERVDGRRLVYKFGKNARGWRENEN
Method in brief: as §1

SPI1 = SPI1 (Homo sapiens, UniProt P17947 1-270); details: protein: recombinant; tags: N-terminal GST; dsDNA, one strand shown
Method in brief: as §1

SPIB = SPIB (Homo sapiens, UniProt Q01892 1-262); details: protein: recombinant; tags: N-terminal GST; dsDNA, one strand shown
Sequence of SPIB (Q01892 whole entry): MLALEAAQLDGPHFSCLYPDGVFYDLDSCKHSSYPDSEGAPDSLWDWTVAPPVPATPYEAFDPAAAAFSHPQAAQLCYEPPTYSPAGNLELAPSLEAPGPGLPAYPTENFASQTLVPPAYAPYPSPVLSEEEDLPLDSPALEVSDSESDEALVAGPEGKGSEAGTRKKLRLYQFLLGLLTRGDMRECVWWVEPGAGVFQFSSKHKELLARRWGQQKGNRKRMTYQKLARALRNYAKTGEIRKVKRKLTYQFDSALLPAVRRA
Method in brief: as §1

ELK3 = target: T6, ELK3 (Homo sapiens, UniProt P41970 1-407); details: protein: recombinant; tags: N-terminal GST; dsDNA, one strand shown
T6 sequence: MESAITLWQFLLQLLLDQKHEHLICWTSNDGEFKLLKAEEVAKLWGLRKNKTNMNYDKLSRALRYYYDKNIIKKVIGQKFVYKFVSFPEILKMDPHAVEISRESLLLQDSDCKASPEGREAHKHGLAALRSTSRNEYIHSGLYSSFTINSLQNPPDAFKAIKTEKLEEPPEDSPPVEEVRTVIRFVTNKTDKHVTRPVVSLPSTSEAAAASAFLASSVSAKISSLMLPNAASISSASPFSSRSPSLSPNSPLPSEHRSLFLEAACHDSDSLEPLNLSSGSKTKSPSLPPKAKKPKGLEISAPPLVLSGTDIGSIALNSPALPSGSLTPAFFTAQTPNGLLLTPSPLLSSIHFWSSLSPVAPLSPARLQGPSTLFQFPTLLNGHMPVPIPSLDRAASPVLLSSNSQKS
Method in brief: as §1

FEV = target: T7, FEV (Homo sapiens, UniProt Q99581 1-238); details: protein: recombinant; tags: N-terminal GST; dsDNA, one strand shown
T7 sequence: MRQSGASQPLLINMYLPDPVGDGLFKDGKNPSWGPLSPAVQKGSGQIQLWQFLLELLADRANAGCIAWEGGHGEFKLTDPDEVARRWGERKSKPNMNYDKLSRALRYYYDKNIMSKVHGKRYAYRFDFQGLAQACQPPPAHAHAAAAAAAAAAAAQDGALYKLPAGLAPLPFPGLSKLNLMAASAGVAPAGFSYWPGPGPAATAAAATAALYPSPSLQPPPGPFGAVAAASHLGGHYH
Method in brief: as §1

ETV5 = ETV5 (Homo sapiens, UniProt P41161 1-510); details: protein: recombinant; tags: N-terminal GST; dsDNA, one strand shown
Sequence of ETV5 (P41161 whole entry): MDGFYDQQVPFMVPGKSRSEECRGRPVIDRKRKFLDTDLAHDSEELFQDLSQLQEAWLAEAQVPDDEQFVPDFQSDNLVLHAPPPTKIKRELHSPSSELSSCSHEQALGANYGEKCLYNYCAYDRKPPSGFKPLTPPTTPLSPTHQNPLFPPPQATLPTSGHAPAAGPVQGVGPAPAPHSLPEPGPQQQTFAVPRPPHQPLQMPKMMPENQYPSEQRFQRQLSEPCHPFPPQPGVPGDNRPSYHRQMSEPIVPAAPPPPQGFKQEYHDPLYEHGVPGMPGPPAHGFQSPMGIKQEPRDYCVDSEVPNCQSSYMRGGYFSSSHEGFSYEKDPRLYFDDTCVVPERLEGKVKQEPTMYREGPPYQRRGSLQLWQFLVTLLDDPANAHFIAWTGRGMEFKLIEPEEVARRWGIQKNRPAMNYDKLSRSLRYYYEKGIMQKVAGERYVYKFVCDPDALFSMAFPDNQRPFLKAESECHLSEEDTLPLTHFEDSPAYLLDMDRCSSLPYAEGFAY
Method in brief: as §1

HSF1 = HSF1 (Homo sapiens, UniProt Q00613 1-529); details: protein: recombinant; tags: N-terminal GST; chain copies: 3; dsDNA, one strand shown
Sequence of HSF1 (Q00613 whole entry): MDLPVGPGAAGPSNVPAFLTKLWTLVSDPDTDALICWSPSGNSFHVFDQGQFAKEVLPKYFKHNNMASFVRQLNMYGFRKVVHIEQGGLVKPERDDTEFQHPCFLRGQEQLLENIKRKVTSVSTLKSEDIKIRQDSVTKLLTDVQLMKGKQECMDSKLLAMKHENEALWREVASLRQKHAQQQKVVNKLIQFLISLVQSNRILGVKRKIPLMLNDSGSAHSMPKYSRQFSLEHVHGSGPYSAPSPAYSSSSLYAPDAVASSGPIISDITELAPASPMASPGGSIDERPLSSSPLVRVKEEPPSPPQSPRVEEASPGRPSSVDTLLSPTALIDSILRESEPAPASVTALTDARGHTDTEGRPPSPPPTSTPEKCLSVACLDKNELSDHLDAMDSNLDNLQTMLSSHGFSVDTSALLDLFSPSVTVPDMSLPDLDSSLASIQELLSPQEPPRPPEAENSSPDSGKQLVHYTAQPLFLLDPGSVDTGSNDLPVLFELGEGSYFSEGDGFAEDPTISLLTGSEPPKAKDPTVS
Method in brief: as §1

SPIC = target: T8, SPIC (Homo sapiens, UniProt Q8N5J4 1-248); details: protein: recombinant; tags: N-terminal GST; dsDNA, one strand shown
T8 sequence: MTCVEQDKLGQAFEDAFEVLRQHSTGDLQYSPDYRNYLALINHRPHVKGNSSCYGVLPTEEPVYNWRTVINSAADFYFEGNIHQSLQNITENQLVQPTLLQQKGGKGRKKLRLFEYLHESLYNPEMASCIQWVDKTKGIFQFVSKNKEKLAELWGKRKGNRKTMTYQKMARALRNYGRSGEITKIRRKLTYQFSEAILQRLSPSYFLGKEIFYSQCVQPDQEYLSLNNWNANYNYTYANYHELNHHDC
Method in brief: as §1

ELF4 = ELF4 (Homo sapiens, UniProt Q99607 1-663); details: protein: recombinant; tags: N-terminal GST; dsDNA, one strand shown
Sequence of ELF4 (Q99607 whole entry): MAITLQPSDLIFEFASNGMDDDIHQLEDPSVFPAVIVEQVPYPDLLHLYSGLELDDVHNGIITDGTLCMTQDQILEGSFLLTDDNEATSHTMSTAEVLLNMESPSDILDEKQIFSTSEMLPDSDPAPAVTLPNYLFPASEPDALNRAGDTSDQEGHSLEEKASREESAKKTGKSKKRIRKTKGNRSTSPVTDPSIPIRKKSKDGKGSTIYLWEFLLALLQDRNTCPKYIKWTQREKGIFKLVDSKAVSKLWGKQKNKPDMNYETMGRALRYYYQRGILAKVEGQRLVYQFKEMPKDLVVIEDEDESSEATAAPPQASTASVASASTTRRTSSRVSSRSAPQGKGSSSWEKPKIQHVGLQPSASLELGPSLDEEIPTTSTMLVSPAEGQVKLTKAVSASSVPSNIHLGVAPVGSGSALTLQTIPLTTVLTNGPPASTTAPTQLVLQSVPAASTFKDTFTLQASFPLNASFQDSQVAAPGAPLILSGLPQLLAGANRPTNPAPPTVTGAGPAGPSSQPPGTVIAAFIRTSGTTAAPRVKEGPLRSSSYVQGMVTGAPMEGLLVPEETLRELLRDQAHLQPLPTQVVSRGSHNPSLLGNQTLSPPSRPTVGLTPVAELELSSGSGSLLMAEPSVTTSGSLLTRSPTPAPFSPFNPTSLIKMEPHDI
Method in brief: as §1

ELK4 = target: T9, ELK4 (Homo sapiens, UniProt P28324-2 1-405); details: protein: recombinant; tags: N-terminal GST; dsDNA, one strand shown
T9 sequence: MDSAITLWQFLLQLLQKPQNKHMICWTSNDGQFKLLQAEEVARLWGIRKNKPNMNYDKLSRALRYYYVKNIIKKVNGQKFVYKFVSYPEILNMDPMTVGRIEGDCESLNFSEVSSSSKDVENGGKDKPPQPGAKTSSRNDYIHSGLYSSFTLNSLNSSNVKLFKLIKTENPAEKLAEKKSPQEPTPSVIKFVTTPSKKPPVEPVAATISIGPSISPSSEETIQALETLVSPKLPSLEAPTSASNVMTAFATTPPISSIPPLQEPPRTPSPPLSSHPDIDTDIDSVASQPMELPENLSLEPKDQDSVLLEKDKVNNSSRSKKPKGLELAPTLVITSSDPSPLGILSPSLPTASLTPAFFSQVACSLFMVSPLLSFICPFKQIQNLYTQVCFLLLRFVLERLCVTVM
Method in brief: as §1

ETV2 = target: T10, ETV2 (Homo sapiens, UniProt O00321 1-342); details: protein: recombinant; tags: N-terminal GST; dsDNA, one strand shown
T10 sequence: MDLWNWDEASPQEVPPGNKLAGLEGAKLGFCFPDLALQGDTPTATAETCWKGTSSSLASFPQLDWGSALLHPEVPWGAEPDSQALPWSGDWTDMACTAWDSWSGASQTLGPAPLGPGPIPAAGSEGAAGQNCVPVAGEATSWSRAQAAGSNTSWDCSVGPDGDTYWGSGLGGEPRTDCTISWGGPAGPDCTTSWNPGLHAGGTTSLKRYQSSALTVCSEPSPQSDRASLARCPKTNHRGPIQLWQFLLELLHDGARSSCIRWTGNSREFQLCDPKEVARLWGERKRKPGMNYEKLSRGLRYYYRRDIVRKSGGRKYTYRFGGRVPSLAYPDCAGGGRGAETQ
Method in brief: as §1

ELF3 = target: T11, ELF3 (Homo sapiens, UniProt P78545 1-371); details: protein: recombinant; tags: N-terminal GST; dsDNA, one strand shown
T11 sequence: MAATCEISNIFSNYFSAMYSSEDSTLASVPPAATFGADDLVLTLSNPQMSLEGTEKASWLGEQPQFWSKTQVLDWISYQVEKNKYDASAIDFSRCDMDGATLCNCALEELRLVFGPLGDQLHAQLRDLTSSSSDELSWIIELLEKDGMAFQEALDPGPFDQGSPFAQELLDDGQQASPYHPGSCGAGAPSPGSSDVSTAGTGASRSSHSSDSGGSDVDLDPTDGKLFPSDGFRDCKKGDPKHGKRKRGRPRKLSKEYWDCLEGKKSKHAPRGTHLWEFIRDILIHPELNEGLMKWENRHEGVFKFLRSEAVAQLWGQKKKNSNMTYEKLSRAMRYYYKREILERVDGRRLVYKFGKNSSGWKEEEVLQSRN
Method in brief: as §1

CRX = CRX (Homo sapiens, UniProt O43186 1-299); details: protein: recombinant; tags: N-terminal GST; dsDNA, one strand shown
Sequence of CRX (O43186 whole entry): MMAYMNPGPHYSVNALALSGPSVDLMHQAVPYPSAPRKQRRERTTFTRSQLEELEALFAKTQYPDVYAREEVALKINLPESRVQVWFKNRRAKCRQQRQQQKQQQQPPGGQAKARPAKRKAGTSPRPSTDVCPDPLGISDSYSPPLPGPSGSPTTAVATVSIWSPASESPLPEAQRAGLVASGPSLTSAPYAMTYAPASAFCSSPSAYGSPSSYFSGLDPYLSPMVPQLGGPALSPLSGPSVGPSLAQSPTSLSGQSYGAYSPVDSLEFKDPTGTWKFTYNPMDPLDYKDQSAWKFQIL
Method in brief: as §1

ETV1 = ETV1 (Homo sapiens, UniProt P50549 1-477); details: protein: recombinant; tags: N-terminal GST; dsDNA, one strand shown
Sequence of ETV1 (P50549 whole entry): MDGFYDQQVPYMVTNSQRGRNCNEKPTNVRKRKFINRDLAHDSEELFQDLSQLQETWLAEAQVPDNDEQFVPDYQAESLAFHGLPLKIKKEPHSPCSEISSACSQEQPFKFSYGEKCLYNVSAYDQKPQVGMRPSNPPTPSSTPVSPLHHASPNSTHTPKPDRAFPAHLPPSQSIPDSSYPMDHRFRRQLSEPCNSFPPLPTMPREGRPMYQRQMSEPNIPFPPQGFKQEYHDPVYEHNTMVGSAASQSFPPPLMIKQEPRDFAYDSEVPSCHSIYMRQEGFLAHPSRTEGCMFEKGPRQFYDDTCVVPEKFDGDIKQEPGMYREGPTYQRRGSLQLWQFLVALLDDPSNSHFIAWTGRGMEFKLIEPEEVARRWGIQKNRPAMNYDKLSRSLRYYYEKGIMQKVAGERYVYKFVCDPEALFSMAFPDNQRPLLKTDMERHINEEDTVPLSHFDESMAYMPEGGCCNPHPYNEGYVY
Method in brief: as §1

GTGCTT
binding signal (FLI1): 1.21 fold enrichment (6-mer frequency, TF over GST control)
binding signal (ELK1): 1.36 fold enrichment (6-mer frequency, TF over GST control)
binding signal (GABPA): 1.3 fold enrichment (6-mer frequency, TF over GST control)
binding signal (ERG): 1.38 fold enrichment (6-mer frequency, TF over GST control)
binding signal (ELF1): 1.2 fold enrichment (6-mer frequency, TF over GST control)
binding signal (EHF): 1.24 fold enrichment (6-mer frequency, TF over GST control)
binding signal (SPI1): 1.33 fold enrichment (6-mer frequency, TF over GST control)
binding signal (SPIB): 1.24 fold enrichment (6-mer frequency, TF over GST control)
binding signal (ELK3): 1.4 fold enrichment (6-mer frequency, TF over GST control)
binding signal (FEV): 1.25 fold enrichment (6-mer frequency, TF over GST control)
binding signal (ETV5): 1.19 fold enrichment (6-mer frequency, TF over GST control)
binding signal (HSF1): 1.05 fold enrichment (6-mer frequency, TF over GST control)
binding signal (SPIC): 1.46 fold enrichment (6-mer frequency, TF over GST control)
binding signal (ELF4): 1.27 fold enrichment (6-mer frequency, TF over GST control)
binding signal (ELK4): 1.1 fold enrichment (6-mer frequency, TF over GST control)
binding signal (ETV2): 1.41 fold enrichment (6-mer frequency, TF over GST control)
binding signal (ELF3): 1.14 fold enrichment (6-mer frequency, TF over GST control)
binding signal (CRX): 1.14 fold enrichment (6-mer frequency, TF over GST control)
binding signal (ETV1): 1.16 fold enrichment (6-mer frequency, TF over GST control)
